# Results published in paper PMC5540273 (PLoS ONE, 2017).
# Tests used:
# Settings in all cases: concentration: 1 μM, replicates: in singlicate; n = 1
# YANK3 = tested on: T1, YANK3
# T1 construct: gene STK32C
# YES = tested on: T2, YES
# T2 construct: gene YES1
# YSK1 = tested on: T3, YSK1
# T3 construct: gene STK25
# YSK4 = tested on: T4, YSK4
# T4 construct: gene MAP3K19
# ZAK = tested on: ZAK
# ZAP70 = tested on: ZAP70
# p38-alpha = tested on: T5, p38-alpha
# T5 construct: gene MAPK14
# p38-beta = tested on: T6, p38-beta
# T6 construct: gene MAPK11
# p38-delta = tested on: p38-delta
# p38-gamma = tested on: T7, p38-gamma
# T7 construct: gene MAPK12
# 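Further: KINOMEscan kinase panel screen.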
SMILES,%Inh (YANK3),%Inh (YES),%Inh (YSK1),%Inh (YSK4),%Inh (ZAK),%Inh (ZAP70),%Inh (p38-alpha),%Inh (p38-beta),%Inh (p38-delta),%Inh (p38-gamma)
Cc1cccc(-c2nc(-c3ccc(S(C)(=O)=O)cc3)sc2-c2ccncc2)c1,23%,0%,18%,9%,30%,0%,92.4%,0%,19%,12%
O=c1cc(N2CCOCC2)nc2n(Cc3cccc4ccccc34)ccn12 [GSK2333389],38%,2%,0%,15%,3%,0%,0%,0%,16%,0%
COc1ccc(COc2cc(-n3cnc4ccccc43)sc2C(N)=O)cc1 [GSK1024304],0%,0%,0%,15%,14%,0%,35%,0%,36%,0%
CCc1ccnc(/C=C/c2n[nH]c3cc(Sc4ccccc4C(=O)NC)ccc23)c1,0%,4%,0%,60%,37%,20%,0%,0%,7%,7%
O=C(NCCCN1CCOCC1)c1cccc(Nc2nccc(Nc3ccc(Oc4ccccc4)cc3)n2)c1 [GW663929],1%,84%,22%,26%,47%,6%,11%,0%,18%,0%
